Where “and” joins values, the source holds several entries; their conditions need not be identical. Identical values can stand only once. In all, about 5,500 compounds went through this assay and about 2,000 (36%) were called active. Inconclusive results (about 18%) are left out. Cut-off read from the data, not from the text of the source: active = normalized growth mostly below about 0.91 (no sharp cut-off); inconclusive = no clear call, values can overlap the other calls; inactive = mostly above about 0.92. Some of the results follow.
Test: chemical genetic growth profiling, strain panel (AID 1159580);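 note: tested at 20 µM; growth read once vehicle control cultures reached saturation at 30 °C; 1 = growth at the plate median or of vehicle wells; lower values mean less growth of the strain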
Details: S. cerevisiae deletion strains, growth OD

Measured: normalized growth

O=c1n(CCCN2CCN(c3cccc(Cl)c3)CC2)nc2ccccn12
inactive: locus YAL013W, strain DEP1, hits give low values 0.995 | locus YAL021C, strain ccr4, hits give low values 0.939 | locus YAL026C, strain drs2, hits give low values 0.987 | locus YAL030W, strain snc1, hits give low values 0.988 | locus YAL040C, strain CLN3, hits give low values 0.987 | locus YBL061C, strain skt5, hits give low values 0.983 | locus YBR009C, strain hhf1, hits give low values 0.983 | locus YBR021W, strain FUR4, hits give low values 0.998 | locus YBR023C, strain chs3, hits give low values 0.981 | locus YBR171W, strain sec66, hits give low values 0.979 | locus YBR229C, strain ROT2, hits give low values 0.951 | locus YBR231C, strain swc5, hits give low values 0.981 | locus YBR279W, strain paf1, hits give low values 0.985 | locus YCL011C, strain gbp2, hits give low values 0.976 | locus YCL016C, strain dcc1, hits give low values 0.982 | locus YCL029C, strain bik1, hits give low values 0.987 | locus YCL061C, strain MRC1 (second series), hits give low values 0.998 | locus YCL061C, strain MRC1, hits give low values 0.984 | locus YCL069W, strain vba3, hits give low values 0.975 | locus YCR088W, strain abp1, hits give low values 0.978 | locus YDL005C, strain med2, hits give low values 0.965 | locus YDL035C, strain GPR1, hits give low values 0.984 | locus YDL040C, strain nat1, hits give low values 0.979 | locus YDL074C, strain BRE1, hits give low values 0.941 | locus YDL101C, strain DUN1, hits give low values 0.97 | locus YDL134C, strain PPH21, hits give low values 1 | locus YDL185W, strain tfp1, hits give low values 0.982 | locus YDL192W, strain arf1, hits give low values 0.986 | locus YDR001C, strain nth1, hits give low values 0.986 | locus YDR069C, strain doa4, hits give low values 0.966 | locus YDR101C, strain arx1, hits give low values 0.97 | locus YDR137W, strain rgp1, hits give low values 0.94 | locus YDR150W, strain NUM1, hits give low values 0.992 | locus YDR159W, strain sac3, hits give low values 0.956 | locus YDR162C, strain NBP2, hits give low values 0.991 | locus YDR195W, strain ref2 0.977 | locus YDR297W, strain sur2, hits give low values 0.98 | locus YDR318W, strain mcm21, hits give low values 0.998 | locus YDR334W, strain swr1, hits give low values 0.964 | locus YDR335W, strain msn5, hits give low values 0.984 | locus YDR363W, strain ESC2, hits give low values 0.998 | locus YDR388W, hits give low values 0.989 | locus YDR392W, strain spt3, hits give low values 0.95 | locus YDR502C, strain sam2, hits give low values 0.989 | locus YEL003W, strain gim4, hits give low values 0.986 | locus YEL037C, strain rad23, hits give low values 0.964 | locus YEL061C, strain CIN8 (second series), hits give low values 0.975 | locus YEL061C, strain CIN8, hits give low values 0.986 | locus YER002W, strain NOP16, hits give low values 1 | locus YER015W, strain faa2, hits give low values 0.978 | locus YER016W, strain bim1, hits give low values 0.987 | locus YER110C, hits give low values 0.984 | locus YER111C, strain swi4, hits give low values 0.971 | locus YER155C, strain BEM2 (second series), hits give low values 0.948 | locus YER155C, strain BEM2, hits give low values 0.994 | locus YER167W, strain BCK2, hits give low values 1 | locus YFR010W, strain ubp6, hits give low values 0.975 | locus YGL078C, strain dbp3, hits give low values 0.999 | locus YGL086W, strain mad1, hits give low values 0.976 | locus YGL167C, strain pmr1, hits give low values 0.976 | locus YGL173C, strain kem1, hits give low values 0.973 | locus YGL227W, strain vid30, hits give low values 0.985 | locus YGL240W, strain doc1, hits give low values 0.98 | locus YGL248W, strain PDE1, hits give low values 0.964 | locus YGL253W, strain hxk2, hits give low values 0.999 | locus YGR078C, strain PAC10, hits give low values 0.99 | locus YGR135W, strain pre9, hits give low values 1.03 | locus YGR229C, strain SMI1, hits give low values 1.01 | locus YGR252W, strain gcn5, hits give low values 0.993 | locus YHR013C, strain ard1, hits give low values 0.854 | locus YHR027C, strain rpn1, hits give low values 0.978 | locus YHR030C, strain SLT2, hits give low values 1 and 0.995 | locus YHR079C, strain IRE1 (second series), hits give low values 0.998 | locus YHR079C, strain IRE1, hits give low values 1 | locus YHR094C, strain hxt1, hits give low values 0.99 | locus YHR129C, strain ARP1, hits give low values 0.994 | locus YHR142W, strain chs7, hits give low values 0.985 | locus YHR200W, strain rpn10, hits give low values 0.997 | locus YIL066C, strain RNR3, hits give low values 0.955 | locus YIL073C, strain SPO22, hits give low values 1.13 | locus YIL125W, strain kgd1, hits give low values 0.988 | locus YIR030C, strain dcg1, hits give low values 0.987 | locus YJL092W, strain hpr5, hits give low values 0.97 | locus YJL095W, strain BCK1 (second series), hits give low values 0.987 | locus YJL095W, strain BCK1, hits give low values 0.898 and 1 | locus YJL115W, strain asf1, hits give low values 0.978 | locus YJL129C, strain trk1, hits give low values 0.946 | locus YJL134W, strain LCB3, hits give low values 0.992 | locus YJL154C, strain vps35, hits give low values 0.975 | locus YJL164C, strain tpk1, hits give low values 0.984 | locus YJL166W, strain qcr8, hits give low values 0.969 | locus YJL168C, strain set2, hits give low values 0.993 | locus YJL187C, strain SWE1 (second series), hits give low values 0.932 | locus YJL187C, strain SWE1, hits give low values 0.979 | locus YJR043C, strain POL32, hits give low values 0.936
